# Only some compounds are listed: those with a hit (about 6.7% of all), similar ones and a draw of the others.
# C diff growth – inhibitors of Clostridium difficile growth; 0.25% of 86,000 active; growth activity, negative = inhibition, % at 16 µg/mL (by protocol); Clostridium difficile clinical isolate growth, OD600, 24 h; stronger effect = lower value;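 active = mean growth activity at or below -80% and every replicate also at or below -80%; inconclusive = mean at or below -80% but some replicate above -80%; inactive = mean growth activity above -80%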
# Pf Dd2 inh – P. falciparum Dd2 growth inhibition; SYBR Green, 72 h; stronger effect = lower value; activity change, % at 10 µM; 2.3% of 94,000 active; in the data active = activity change below about -80%; inconclusive = no clear call, values can overlap the other calls
# T cruzi growth-1 – inhibitors of T. cruzi proliferation. T. cruzi beta-gal in NIH3T3, GalScreen luminescence, 90 h. inhibition, % at 8.34 µM. 5.9% of 77,000 active. AID 624255;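 active = mean inhibition above about 93%, with at least 55% of replicates each passing it, limit read from the data, passing the limit was not always enough; inconclusive = only one of those two conditions holds; inactive = neither condition holds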
# T cruzi growth-2 – blocks T. cruzi growth in NIH3T3 host cells. shares compounds with T cruzi growth-1. T. cruzi beta-gal in NIH3T3, GalScreen luminescence, 90 h. inhibition, % at 8.35 µM. 72% of 5,600 active;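 active = mean replicate inhibition above about 95% and at least 55% of replicates individually reaching it, limit read from the data; inconclusive = only one of the two criteria is met; inactive = neither criterion is met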
# T cruzi growth-3 – Trypanosoma cruzi proliferation inhibition. AID 651740. inhibition, % at 2.09 µM. T. cruzi beta-gal in NIH3T3, GalScreen luminescence, 90 h. shares compounds with T cruzi growth-1. 21% of 5,600 active;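 active = mean inhibition above about 95%, with at least 55% of replicates also reaching it, limit read from the data; inconclusive = meets just one of the two conditions; inactive = meets neither condition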
# 3T3 cytotox – cytotoxicity in mouse NIH/3T3 fibroblasts | 14% of 5,600 active | cytotoxicity (signal decrease), % at 8.35 µM | NIH/3T3 viability, CellTiter-Glo ATP luminescence, 90 h | shares compounds with T cruzi growth-1 | AID 651742;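 active = mean signal decrease across replicates above about 35% based on untreated-well scatter, with enough replicates individually passing, limit read from the data; inconclusive = no rule stated though some were filed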
# NIH3T3 tox 2 – kills mouse NIH/3T3 fibroblasts; 56% of 5,600 active; NIH/3T3 viability, CellTiter-Glo ATP luminescence, 90 h; shares compounds with T cruzi growth-1; AID 651744; inhibition, % at 24.9 µM;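 active = mean loss of cell viability signal at or above a set limit, and enough replicates individually reaching it; inconclusive = meets only the mean limit or only the replicate share; inactive = meets neither condition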
# A number is an active result; n = inactive; u = inconclusive; x = not tested or not shown; ! = a repeat was not active.
SMILES,C diff growth,Pf Dd2 inh,T cruzi growth-1,T cruzi growth-2,T cruzi growth-3,3T3 cytotox,NIH3T3 tox 2
C[C@@H]1CN([C@@H](C)CO)C(=O)c2cc(C3=CCCC3)cnc2O[C@@H]1CN(C)C(=O)c1ccncc1,n,n,n,x,x,x,x
CC(C)CC#Cc1ccc2c(c1)O[C@@H](CN(C)Cc1ccccc1F)[C@H](C)CN([C@H](C)CO)S2(=O)=O,x,n,u,n,105,101,104
C[C@H]1CCCCO[C@H](CN(C)CC2CC2)[C@@H](C)CN([C@@H](C)CO)C(=O)c2cc(NC(=O)C3CCCCC3)ccc2O1,n,n,102.1,n,n,n,n
Cc1cccc(-c2ccc([C@H]3[C@H](CO)N4C(=O)CN(S(=O)(=O)c5cccc(F)c5)C[C@@H]34)cc2)c1,n,n,x,x,x,x,x
CC(C)CC#Cc1ccc2c(c1)O[C@@H](CN(C)Cc1ccccn1)[C@H](C)CN([C@H](C)CO)S2(=O)=O,n,n,123,104,n,n,105
C[C@H]1CN([C@@H](C)CO)C(=O)c2cc(NC(=O)CCCN(C)C)ccc2O[C@H]1CN(C)S(=O)(=O)c1ccccc1,n,n,n,x,x,x,x
C[C@H](CO)N1C[C@H](C)[C@@H](CN(C)C(=O)Nc2ccc(F)cc2)Oc2ccc(NC(=O)Cn3cnnn3)cc2CC1=O,x,n,n,x,x,x,x
CC=Cc1ccc2n(c1=O)C[C@H]1[C@H](CO)[C@@H](C(=O)NCCC)[C@@H]2N1CC1CCOCC1 (mixture of isomers),n,n,n,x,x,x,x
CCNC(=O)C[C@@H]1CC[C@H]2[C@@H](COc3ccc(NS(=O)(=O)c4ccccc4C)cc3C(=O)N2C)O1,n,n,n,x,x,x,x
CO[C@@H]1CN(C)C(=O)c2cc(NC(=O)C3CCC3)ccc2OC[C@@H](C)NC[C@H]1C,x,x,n,x,x,x,x
C[C@@H]1CN([C@H](C)CO)C(=O)Cc2cc(NC(=O)Nc3cccc4ccccc34)ccc2O[C@@H]1CN(C)Cc1ccc(-c2ccccc2)cc1,n,n,98,112,n,n,u
C[C@@H]1CN([C@H](C)CO)S(=O)(=O)c2ccc(Br)cc2O[C@H]1CN(C)S(=O)(=O)c1ccc(F)cc1,n,n,96.6,113.3,n,n,61.2
C[C@H]1CN([C@@H](C)CO)S(=O)(=O)c2ccc(-c3ccncc3)cc2O[C@@H]1CN(C)C(=O)Nc1ccc(C(F)(F)F)cc1,n,n,102,104,n,n,79
CO[C@H]1CN(C)C(=O)c2cc(NS(C)(=O)=O)ccc2OC[C@@H](C)N(C(=O)CN(C)C)C[C@H]1C,n,n,n,x,x,x,x
C[C@H]1CN([C@@H](C)CO)S(=O)(=O)c2ccc(Br)cc2O[C@H]1CN(C)Cc1ccccc1,n,n,n,x,x,x,x
O=C(Nc1ccc(Cl)cc1)N1C[C@H]2[C@@H](c3ccccc31)[C@@H](CO)N2CC1CCCCC1,n,n,109,106,n,n,104
C[C@@H]1CN([C@@H](C)CO)C(=O)Cc2cc(NC(=O)C3CCCCC3)ccc2O[C@@H]1CN(C)Cc1ccc(Cl)c(Cl)c1,n,n,n,x,x,x,x
COc1ccc(S(=O)(=O)N(C)C[C@H]2OCc3cnnn3CCCC(=O)N([C@@H](C)CO)C[C@H]2C)cc1,n,n,u,n,n,n,n
C[C@H]1CN([C@@H](C)CO)C(=O)Cc2cc(NC(=O)NC3CCCCC3)ccc2O[C@@H]1CN(C)CC1CC1,n,n,n,x,x,x,x
C[C@H](CO)N1C[C@H](C)[C@@H](CN(C)Cc2ccc(-c3ccccc3)cc2)Oc2ccc(NS(C)(=O)=O)cc2CC1=O,n,n,118,112,u,n,105
CCNC(=O)C[C@@H]1CC[C@H]2[C@@H](COc3ccc(NC(C)=O)cc3C(=O)N2C)O1,n,n,n,x,x,x,x
C[C@@H]1CN([C@H](C)CO)C(=O)c2cc(NC(=O)C3CCCCC3)ccc2O[C@H]1CN(C)C(=O)NC1CCCCC1,n,n,n,x,x,x,x
O=C(Nc1ccccc1)N1C[C@@H]2[C@H](c3ccccc31)[C@@H](CO)N2Cc1ccccc1Cl,n,n,n,x,x,x,x
C[C@@H]1CCCCO[C@H](CN(C)Cc2ccncc2)[C@@H](C)CN([C@@H](C)CO)C(=O)c2cc(NS(=O)(=O)c3cn(C)cn3)ccc2O1,n,n,n,x,x,x,x
O=C(C[C@H]1C[C@@H]2c3cc(NC(=O)CC4CC4)ccc3O[C@@H]2[C@H](CO)O1)NCc1ccc(-c2ccccc2)cc1,n,n,103.7,111.7,n,n,n
SMILES,C diff growth,Pf Dd2 inh,T cruzi growth-1,T cruzi growth-2,T cruzi growth-3,3T3 cytotox,NIH3T3 tox 2
C[C@H]1CN([C@@H](C)CO)S(=O)(=O)c2ccc(C#CCN(C)C)cc2O[C@@H]1CN(C)Cc1cccnc1,n,n,104,110,108,n,n
O=C(C[C@H]1C[C@@H]2c3cc(NC(=O)CC4CC4)ccc3O[C@@H]2[C@@H](CO)O1)NCc1ccc(-c2ccccc2)cc1,n,n,n,x,x,x,x
CN(C)C(=O)C[C@@H]1CC[C@@H]2[C@@H](COc3ccc(NC(=O)NCc4ccccc4)cc3C(=O)N2C)O1,n,n,n,x,x,x,x
C[C@H](CO)N1C[C@H](C)[C@H](CN(C)C(=O)Nc2ccc3c(c2)OCO3)Oc2ccc(NC(=O)C3CC3)cc2CC1=O,n,n,n,x,x,x,x
CCCC#Cc1ccc2c(c1)O[C@@H](CN(C)C(=O)CC1CC1)[C@@H](C)CN([C@H](C)CO)S2(=O)=O,n,n,n,x,x,x,x
CNC[C@H]1OCCCC[C@@H](C)Oc2ccc(NC(=O)c3ccncc3)cc2C(=O)N([C@@H](C)CO)C[C@H]1C,n,n,n,x,x,x,x
Cc1ccccc1-c1ccc2c(c1)O[C@@H](CN(C)C(=O)Nc1ccc(C(F)(F)F)cc1)[C@@H](C)CN([C@@H](C)CO)S2(=O)=O,n,n,n,x,x,x,x
C[C@@H]1CCCCO[C@@H](CN(C)C(=O)Nc2cccc3ccccc23)[C@H](C)CN([C@@H](C)CO)C(=O)c2cc(NC(=O)Nc3ccc(C(F)(F)F)cc3)ccc2O1,n,n,n,x,x,x,x
CC(C)CC#Cc1cnc2c(c1)C(=O)N([C@H](C)CO)C[C@@H](C)[C@H](CN(C)Cc1ccccn1)O2,n,n,n,x,x,x,x
COc1ccc(S(=O)(=O)Nc2ccc3c(c2)CC(=O)N([C@@H](C)CO)C[C@H](C)[C@H](CN(C)S(=O)(=O)c2cccs2)O3)cc1,n,n,n,x,x,x,x
CCCC(=O)Nc1ccc2c(c1)OC[C@@H](C)NC[C@H](C)[C@H](OC)CN(C)C2=O,x,n,n,x,x,x,x
CC(C)NC(=O)N1CCCCN2[C@H](C1)[C@H](c1ccc(C#C[C@H](C)O)cc1)[C@@H]2CO,n,n,n,x,x,x,x
C[C@H](CO)N1C[C@H](C)[C@H](CN(C)Cc2ccc(C(=O)Nc3ccccc3N)cc2)Oc2ccc(NS(=O)(=O)c3ccc(Cl)cc3)cc2C1=O,n,n,n,x,x,x,x
CCCC#Cc1ccc2c(c1)O[C@H](CN(C)Cc1cccnc1)[C@@H](C)CN([C@H](C)CO)S2(=O)=O,n,n,122.8,105.6,104.1,n,92.2
C[C@H]1CN([C@@H](C)CO)S(=O)(=O)c2ccc(C#CC3CC3)cc2O[C@@H]1CN(C)Cc1ccccc1F,n,n,112,97,117,n,104
CC(C)C#Cc1ccc2c(c1)O[C@@H](CN(C)C(=O)C1CCC1)[C@@H](C)CN([C@H](C)CO)S2(=O)=O,x,n,n,x,x,x,x

# Screening data deposited in PubChem by Broad Institute.
